What all share (test): growth AUC normalised to DMSO control (median) (fraction of control); higher = less growth inhibition, active = hit call of the paper
Holding throughout (conditions): 20 µM

In one assay the test system is P. vulgatus RND KO. The gist of the method: (§1)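 In 96-well plates of mGAM seeded at OD578 0.01, strains that had been passaged twice overnight without oxygen were exposed to approved-drug library compounds at 20 μM with 1% DMSO. Hourly OD578 readings were taken for 24 h in an anaerobic incubator. The trapezoidal-rule area under the curve, with curves truncated at entry into stationary phase, was expressed relative to same-plate vehicle wells as the median of three biological replicates.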

For another assay, the system named is P. vulgatus WT. In a few lines:
as §1

The subject of assay [1] is S. enterica typhimurium WT. The gist of the method: as §1
For assay [2], the system named is S. enterica typhimurium tolC KO. The gist of the method:
as §1

Data on 27 compounds can be found in the supplement of paper PMC12350171.

Counter-ions that a name gives are not always drawn. A number with no mark means an inactive call.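 The calls were made as follows: active = normalised median growth AUC below 0.1 of DMSO control; inactive = AUC 0.1 or higher.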
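Also: active when median AUC fell below 0.1.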

For `C=C(NC(=O)C(=C)NC(=O)c1csc(C2=N[C@@H]3c4csc(n4)[C@H]4NC(=O)c5csc(n5)[C@H]([C@](C)(O)[C@@H](C)O)NC(=O)[C@H]5CSC(=N5)/C(=C/C)NC(=O)[C@H]([C@@H](C)O)NC(=O)c5csc(n5)[C@]3(CC2)NC(=O)[C@H](C)NC(=O)C(=C)NC(=O)[C@H](C)NC(=O)[C@H]([C@@H](C)CC)N[C@@H]2C=Cc3c([C@H](C)O)cc(nc3[C@H]2O)C(=O)O[C@@H]4C)n1)C(N)=O` [Thiostrepton], the “growth AUC normalised to DMSO control” value was 0.0151 (active) in the assay on P. vulgatus RND KO, 0.0162 (active) in the assay on P. vulgatus WT, 1 in assay [1] and 1 in assay [2].

With `CC(C)(C)NCC(O)CSc1nc(-c2ccc(C(N)=O)s2)cs1` (stereo not drawn) [Arotinolol hydrochloride], the “growth AUC normalised to DMSO control” value with P. vulgatus RND KO is 1.02; with P. vulgatus WT it was 1; in assay [1] it was 0.996; in assay [2], 1.01.

For the compound `CC/C=C(\C(=O)N[C@@H]1C(=O)N2C(C(=O)OCOC(=O)C(C)(C)C)=C(COC(N)=O)CS[C@H]12)c1csc(N)n1` [Cefcapene pivoxil hydrochloride monohydrate], the results for the “growth AUC normalised to DMSO control” value in assay [1] and in assay [2] were 1.03 and 0.159, respectively.

`O=C1Nc2ccccc2C1(c1ccc(O)cc1)c1ccc(O)cc1` [Oxyphenisatin]: the “growth AUC normalised to DMSO control” value is 1.04 in the assay on P. vulgatus RND KO, 1.04 in the assay with P. vulgatus WT, 0.994 in assay [1] and 0.99 in assay [2].

For `CCN1/C(=C/C=C/C=C/c2sc3ccccc3[n+]2CC)Sc2ccccc21` [Dithiazanine iodide], the “growth AUC normalised to DMSO control” value in the assay on P. vulgatus WT was 1.02; in assay [1] it was 1; in assay [2] it was 0.695.

For the compound `CCOC(=O)Nc1ccc(NCc2ccc(F)cc2)nc1N` [Flupirtine], the “growth AUC normalised to DMSO control” value was 1.08 in the assay with P. vulgatus RND KO, 1.05 in the assay on P. vulgatus WT, 1 in assay [1] and 0.979 in assay [2].

In the case of `CC(C)=C/C(C)=N/Nc1nncc2ccccc12` [Budralazine], the “growth AUC normalised to DMSO control” value with P. vulgatus RND KO is 1.02; in the assay with P. vulgatus WT, 1.08; in assay [1], 0.999; in assay [2] it was 0.989.

With `CO/N=C(\C(=O)N[C@@H]1C(=O)N2C(C(=O)[O-])=C(C[n+]3ccn4ncccc43)CS[C@H]12)c1nsc(N)n1` [Cefozopran hydrochloride], the “growth AUC normalised to DMSO control” value in the assay on P. vulgatus WT is 0.128; in assay [1] it was 0.0996 (active); in assay [2] it was 0.1.

`CO/N=C(\C(=O)N[C@@H]1C(=O)N2C(C(=O)OC(C)OC(C)=O)=C(COC(N)=O)CS[C@H]12)c1ccco1` (stereo partly drawn) [Cefuroxime axetil]: the results for the “growth AUC normalised to DMSO control” value (in the assay with P. vulgatus WT; in assay [1]) were 0.664 and 1.1, respectively.

For `CC(C)COC(=O)OCN1C(=O)CN(CCN2CC(=O)N(COC(=O)OCC(C)C)C(=O)C2)CC1=O` [Sobuzoxane], the “growth AUC normalised to DMSO control” value in the assay on P. vulgatus RND KO is 1.04; in the assay with P. vulgatus WT, 1.08; in assay [1] it was 0.998; in assay [2] it was 1.

Regarding `Cc1c(O)c(=O)ccn1C` [Deferiprone], the “growth AUC normalised to DMSO control” value in the assay on P. vulgatus RND KO was 0.978; with P. vulgatus WT, 0.993; in assay [1] it was 1; in assay [2], 1.

For the compound `CCC(=O)c1ccc(O)cc1` [Paroxypropione], the “growth AUC normalised to DMSO control” value in the assay on P. vulgatus RND KO was 1; in the assay on P. vulgatus WT it was 0.985; in assay [1], 0.994; in assay [2], 1.

Turning to `COc1ncnc(NS(=O)(=O)c2ccc(N)cc2)c1OC` [Sulfadoxine], the “growth AUC normalised to DMSO control” value was 0.981 in the assay on P. vulgatus RND KO, 0.982 in the assay with P. vulgatus WT, 0.99 in assay [1] and 0.993 in assay [2].

Turning to `CC(C)(C)C(O)/C=C/c1ccc2c(c1)OCO2` (stereo not drawn) [Stiripentol], the “growth AUC normalised to DMSO control” value with P. vulgatus RND KO was 1.01; in the assay on P. vulgatus WT it was 1.02; in assay [1], 1; in assay [2] it was 0.93.

Turning to `O=C1[C@@H]2[C@H]3CC[C@H](C3)[C@@H]2C(=O)N1CCCCN1CCN(c2ncccn2)CC1` [Tandospirone], the “growth AUC normalised to DMSO control” value with P. vulgatus RND KO is 1.07; in the assay with P. vulgatus WT, 1.05; in assay [1], 1.01; in assay [2], 0.996.

Regarding `CCc1oc2ccccc2c1C(=O)c1ccc(O)cc1` [Benzarone], the “growth AUC normalised to DMSO control” value in the assay on P. vulgatus RND KO was 0.881; with P. vulgatus WT, 0.794; in assay [1] it was 1; in assay [2], 0.858.

Take `COCC1=C(C(=O)OC(C)OC(=O)OC(C)C)N2C(=O)[C@@H](NC(=O)/C(=N\OC)c3csc(N)n3)[C@H]2SC1` (stereo partly drawn) [Cefpodoxime proxetil]: the “growth AUC normalised to DMSO control” value in assay [1] was 0.853; in assay [2] it was 0.338.

On to `C[C@H]1[C@H](OC(=O)CCC(=O)O)O[C@@H]2O[C@@]3(C)CC[C@H]4[C@H](C)CC[C@@H]1[C@@]24OO3` [Artesunate], for which the “growth AUC normalised to DMSO control” value with P. vulgatus RND KO is 1.01; in the assay on P. vulgatus WT, 1; in assay [1], 1; in assay [2], 1.01.

In the case of `CO/N=C(\C(=O)N[C@@H]1C(=O)N2C(C(=O)OCOC(=O)C(C)(C)C)=C(/C=C\c3scnc3C)CS[C@H]12)c1csc(N)n1` [Cefditoren Pivoxil], the “growth AUC normalised to DMSO control” value in assay [1] was 0.905; in assay [2] it was 0.387.

Regarding `Cn1nnnc1SCC1=C(C(=O)O)N2C(=O)[C@@H](NC(=O)[C@H](O)c3ccccc3)[C@H]2SC1` [Cefamandole sodium salt], the “growth AUC normalised to DMSO control” value in the assay with P. vulgatus RND KO was 0.204; in assay [1] it was 0.0103 (active); in assay [2], 0.00496 (active).

With `C=CC[C@@H]1/C=C(\C)C[C@H](C)C[C@H](OC)[C@H]2O[C@@](O)(C(=O)C(=O)N3CCCC[C@H]3C(=O)O[C@H](/C(C)=C/[C@@H]3CC[C@@H](O)[C@H](OC)C3)[C@H](C)[C@@H](O)CC1=O)[C@H](C)C[C@@H]2OC` [Tacrolimus Monohydrate], the “growth AUC normalised to DMSO control” value was 1 with P. vulgatus RND KO, 1.03 in the assay on P. vulgatus WT, 0.998 in assay [1] and 1.04 in assay [2].

Regarding `CC1(C)S[C@@H]2[C@H](NC(=O)[C@H](N)c3ccccc3)C(=O)N2[C@H]1C(=O)O` [Ampicillin sodium salt], the results for the “growth AUC normalised to DMSO control” value in assay [1] and in assay [2] were 0.773 and 0.112, respectively.

In the case of `CCC(C)(C)c1ccc(CC(C)CN2C[C@@H](C)O[C@@H](C)C2)cc1` (stereo partly drawn) [Amorolfine hydrochloride], the “growth AUC normalised to DMSO control” value is 1.01 in the assay with P. vulgatus RND KO, 1.03 in the assay on P. vulgatus WT, 1.01 in assay [1] and 0.963 in assay [2].

Take `CCCc1c2oc(C(=O)O)cc(=O)c2cc2c(=O)cc(C(=O)O)n(CC)c12` [Nedocromil sodium]: the “growth AUC normalised to DMSO control” value in the assay on P. vulgatus RND KO is 1.02; in the assay with P. vulgatus WT it was 1.03; in assay [1], 0.992; in assay [2], 0.995.

As to `CCOC(=O)C1=C[C@@H](OC(CC)CC)[C@H](NC(C)=O)[C@@H](N)C1` [Oseltamivir phosphate], the “growth AUC normalised to DMSO control” value with P. vulgatus RND KO was 1.08; with P. vulgatus WT, 1.05; in assay [1] it was 0.996; in assay [2] it was 0.984.

On to `Nc1nc(/C(=C/CC(=O)O)C(=O)N[C@@H]2C(=O)N3C(C(=O)O)=CCS[C@H]23)cs1` [Ceftibuten], for which the “growth AUC normalised to DMSO control” value is 0.58 with P. vulgatus WT and 0.746 in assay [1].

Regarding `C/C(=C(\CCOC(=O)c1ccccc1)SS/C(CCOC(=O)c1ccccc1)=C(/C)N(C=O)Cc1cnc(C)nc1N)N(C=O)Cc1cnc(C)nc1N` [Bisbentiamine], the “growth AUC normalised to DMSO control” value is 1.02 with P. vulgatus RND KO, 1.07 with P. vulgatus WT, 1.01 in assay [1] and 0.999 in assay [2].
